Laboratory results: PubChem BioAssay (Tox21)
Results filed as inconclusive are left out. Activity calls are given as the source filed them. Unless noted, calls come from the whole dose curve. Where a SMILES comes first, the peptide text is derived from it.

Key:
[1] = qHTS assay to identify small molecule antagonists of the vitamin D receptor (VDR) signaling pathway - cell viability counter screen (AID 743225; active = well fitted curve in the direction sought with a large enough effect in the repeat runs; an effect the other way counts as inactive or inconclusive; note: % is set by controls: 0 for no effect and ±100 for the full control effect; nearly all actives have a fitted effect of over 50% in size)
Method in brief: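 Parallel cytotoxicity test: VDR-UAS-bla HEK 293T, 3 nM (final) 1-alpha,25-dihydroxyvitamin D3 with test compound, 16 h, 37C. Endpoint is CellTiter-Glo luminescence in the same wells.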

[2] = qHTS assay to identify small molecule agonists of the NFkB signaling pathway (AID 1159509; active = well fitted curve in the direction sought with a large enough effect in the signal ratio in the repeat runs, not every such curve was filed as active; the % refers to the signal ratio; note: series mostly up to about 61 µM; % is set by controls: 0 for no effect and ±100 for the full control effect)
Method in brief: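 Readout: FRET fluorescence, 405 nm excitation, 460/530 nm emission; beta-lactamase expression disrupts FRET. Cells: ME-180 stably carrying NF-kB-driven bla reporter. Compound exposure 5 hr, 37 C, 5% CO2.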

[3] = qHTS assay to identify small molecule agonists of the NFkB signaling pathway - cell viability counter screen (AID 1159515); note: series mostly up to about 61 µM; % is set by controls: 0 for no effect and ±100 for the full control effect; nearly all actives have a fitted effect of over 55% in size
Method in brief: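 Cells are seeded (2,000 NFkB-bla ME-180 per well), rested overnight, and dosed with DMSO-dissolved compounds for 5 hr at 37 C. Viability is then read by CellTiter-Glo luminescence after 30 min at room temperature.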

[4] = qHTS assay to identify small molecule agonists of the endoplasmic reticulum stress response signaling pathway (AID 1159516; active = well fitted activation curve with a large enough effect in the signal ratio in the repeat runs, not every such curve was filed as active; the % refers to the signal ratio; note: % is set by controls: 0 for no effect and ±100 for the full control effect)
Method in brief: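 Cells are seeded at 1,500 per well and incubated overnight. Compounds in DMSO are added for 5 hr at 37 C, then beta-lactamase FRET substrate for 2 hr at room temperature, and fluorescence at 460 and 530 nm is measured.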

[5] = qHTS assay to identify small molecule agonists of the endoplasmic reticulum stress response signaling pathway - cell viability counter screen (AID 1159517);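 note: HeLa cells carrying an ER stress response element beta-lactamase reporter; series mostly up to about 61 µM; % is set by controls: 0 for no effect and ±100 for the full control effect; nearly all actives have a fitted effect of over 50% in size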
Method in brief: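 After overnight attachment, ESRE-bla HeLa cells were treated with Tox21 library compounds for 5 hr. CellTiter-Glo luminescence, read 30 min post-addition at room temperature, reported viability.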

[6] = qHTS assay to identify small molecule antagonists of the retinoid-related orphan receptor gamma (ROR-gamma) signaling pathway - cell viability counter screen (AID 1159520; active = well fitted curve in the direction sought with a large enough effect in the repeat runs; an effect the other way counts as inactive or inconclusive; note: % is set by controls: 0 for no effect and ±100 for the full control effect; nearly all actives have a fitted effect of over 50% in size)
Method in brief: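 Cytotoxicity was read from cellular ATP (CellTiter-Glo luminescence) after 16 hr at 37 C with 1 uM doxycycline induction. The inducer was added 2 hr after compound transfer to Tet-on ROR gamma CHO cells.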

[7] = molecular target: Nuclear receptor ROR-gamma (Homo sapiens) (UniProt P51449); assay: qHTS assay to identify small molecule antagonists of the retinoid-related orphan receptor gamma (ROR-gamma) signaling pathway (AID 1159521; active = well fitted curve in the direction sought with a large enough effect in the repeat runs; an effect the other way counts as inactive or inconclusive;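 note: CHO cells with doxycycline inducible ROR-gamma driving an RORE luciferase reporter; top concentration of the series differs between compounds; % is set by controls: 0 for no effect and ±100 for the full control effect; nearly all actives have a fitted effect of over 50% in size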)
Method in brief: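 Decreased RORE-driven luciferase luminescence indicates antagonism. Tet-on RORγ CHO cells received compound, then 1 uM final doxycycline 2 h later; signal read after 16 h incubation.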

[8] = qHTS assay to identify small molecule agonists of the AP-1 signaling pathway - cell viability counter screen (AID 1159525); note: nearly all actives have a fitted effect of over 55% in size
Method in brief: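 Intracellular ATP by Cell Titer Glo luminescence (30 min, RT) in the same ME-180 AP-1-bla wells after the 5 h compound exposure at 37 °C. Normalised to tetra n-octyl ammonium bromide and DMSO controls.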

[9] = qHTS assay to identify small molecule agonists of the AP-1 signaling pathway (AID 1159526); note: % is set by controls: 0 for no effect and ±100 for the full control effect
[10] = molecular target: Retinoic acid receptor RXR-alpha (Homo sapiens) (UniProt P19793); assay: qHTS assay to identify small molecule agonists of the RXR signaling pathway (AID 1159527); note: % is set by controls: 0 for no effect and ±100 for the full control effect; nearly all actives have a fitted effect of over 35% in size
Method in brief: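 16 hr incubation of compound-treated RXR-alpha-UAS-bla HEK 293T cells (2% charcoal-stripped FBS, 37 C) preceded a 2 hr room-temperature LiveBLAzer FRET substrate step and blue/green fluorescence measurement.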

Retinoic acid receptor RXR-alpha (Homo sapiens), sequence (P19793 whole entry, looked up): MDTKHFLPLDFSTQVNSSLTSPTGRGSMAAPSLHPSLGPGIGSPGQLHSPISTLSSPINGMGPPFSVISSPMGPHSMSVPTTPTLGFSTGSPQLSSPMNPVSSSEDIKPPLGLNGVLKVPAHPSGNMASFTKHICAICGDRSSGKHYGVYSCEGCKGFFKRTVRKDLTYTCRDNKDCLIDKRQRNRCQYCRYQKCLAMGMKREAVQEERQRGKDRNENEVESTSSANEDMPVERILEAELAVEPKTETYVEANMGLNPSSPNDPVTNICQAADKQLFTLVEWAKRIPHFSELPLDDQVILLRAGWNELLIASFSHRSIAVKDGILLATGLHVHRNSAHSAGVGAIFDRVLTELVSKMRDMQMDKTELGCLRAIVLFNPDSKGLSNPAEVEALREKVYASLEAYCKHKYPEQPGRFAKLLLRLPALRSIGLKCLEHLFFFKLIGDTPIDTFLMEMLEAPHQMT

COc1cc2c(cc1OC)C(=O)C(CC1CCN(Cc3ccccc3)CC1)C2 (centres undefined)
inactive: outcome [1] | outcome [2] | outcome [3] | outcome [4] | outcome [5] | outcome [6] | outcome [7] | outcome [8] | outcome [9] | Potency [10]

CCn1cc(C(=O)O)c(=O)c2cnc(N3CCCC3)nc21
inactive: viability change, negative = cytotoxic [1] -2.96% [at 6.95 µM] | activation [2] 0.219% [at 6.95 µM] | activity, negative = cytotoxic [3] -27.6% [at 6.95 µM] | activation [4] 1.19% [at 6.95 µM] | activity change, negative = cytotoxicity [5] -11.8% [at 6.95 µM] | activity, negative = cytotoxicity [6] 1.16% [at 8.39 µM] | activity change, negative = inhibition [7] 14.3% [at 8.39 µM] | viability change, negative = cytotoxic [8] 0.489% [at 6.97 µM] | activation [9] -6.77% [at 6.97 µM] | activation [10] 0.584% [at 6.98 µM]

Cc1cc(-c2ccccc2)nnc1NCCN1CCOCC1
inactive: outcome [1] | outcome [2] | outcome [3] | outcome [4] | outcome [5] | outcome [6] | outcome [7] | outcome [8] | outcome [9] | Potency [10]

Fc1ccccc1
inactive: outcome [1] | outcome [2] | outcome [3] | outcome [4] | outcome [5] | outcome [6] | outcome [7] | outcome [8] | outcome [9] | Potency [10]

Cc1ccc(C(C)NC(=O)[C@@H](NC(=O)OC(C)C)C(C)C)cc1 (some centres undefined)
inactive: outcome [1] | outcome [2] | outcome [3] | outcome [4] | outcome [5] | outcome [6] | outcome [7] | outcome [8] | outcome [9] | Potency [10]

CCCCOCC(C)O (centres undefined)
inactive: outcome [1] | outcome [2] | outcome [3] | outcome [4] | outcome [5] | outcome [6] | outcome [7] | outcome [8] | outcome [9] | Potency [10]

CSc1cnccn1
inactive: outcome [1] | outcome [2] | outcome [3] | outcome [4] | outcome [5] | outcome [6] | outcome [7] | outcome [8] | outcome [9] | Potency [10]

COc1c2occc2c(OC)c2c(=O)cc(C)oc12
inactive: outcome [1] | outcome [2] | outcome [3] | outcome [4] | outcome [5] | outcome [6] | outcome [7] | outcome [8] | outcome [9] | Potency [10]

CC(C)=CCC[C@@](C)(O)[C@H]1CC=C(C)CC1
inactive: outcome [1] | outcome [2] | outcome [3] | outcome [4] | outcome [5] | outcome [6] | outcome [7] | outcome [8] | outcome [9] | Potency [10]

Cn1c(=O)c2[nH]c(Br)nc2n(C)c1=O
inactive: outcome [1] | outcome [2] | outcome [3] | outcome [4] | outcome [5] | outcome [6] | outcome [7] | outcome [8] | outcome [9] | Potency [10]

CC(=O)N[C@@H](CO)C(=O)N[C@@H](CC(=O)O)C(=O)N[C@@H](CCCCN)C(=O)N1CCC[C@H]1C(=O)O (Ac-SDKP-OH)
inactive: outcome [1] | outcome [2] | outcome [3] | outcome [4] | outcome [5] | outcome [7] | outcome [8] | outcome [9] | Potency [10]

C/C=C(\C)C(C)=O
inactive: outcome [1] | outcome [2] | outcome [3] | outcome [4] | outcome [5] | outcome [6] | outcome [7] | outcome [8] | outcome [9] | Potency [10]

O=C(O)CCCCCC(=O)O
inactive: outcome [1] | outcome [2] | outcome [3] | outcome [4] | outcome [5] | outcome [6] | outcome [7] | outcome [8] | outcome [9] | Potency [10]

CC(=O)OCC(=O)Nc1cc(C#N)cc(NC(=O)COC(C)=O)c1Cl
inactive: outcome [1] | outcome [2] | outcome [3] | outcome [4] | outcome [5] | outcome [7] | outcome [8] | outcome [9] | Potency [10]

CC/C(C)=N\O[Si](C)(O/N=C(\C)CC)O/N=C(\C)CC
inactive: outcome [1] | outcome [2] | outcome [3] | outcome [4] | outcome [5] | outcome [7] | outcome [8] | outcome [9] | Potency [10]

CC12CCC(C1)C(C)(C)C2O (centres undefined)
inactive: outcome [1] | outcome [2] | outcome [3] | outcome [4] | outcome [5] | outcome [6] | outcome [7] | outcome [8] | outcome [9] | Potency [10]

O=C(NCN1CCOCC1)c1cnccn1
inactive: outcome [1] | outcome [2] | outcome [3] | outcome [4] | outcome [5] | outcome [7] | outcome [8] | outcome [9] | Potency [10]

CC(C)COC(=O)c1ccccc1
inactive: outcome [2] | outcome [3] | outcome [4] | outcome [5] | outcome [7] | outcome [8] | outcome [9] | Potency [10]
